PubChem BioAssay
The source made the active and inactive calls. No rule for the calls is given here.

The compounds below were run against Pantothenate synthetase (Mycobacterium tuberculosis (strain ATCC 25618 / H37Rv)) (UniProt P9WIL5) (assay: Recombinant Mtb pantothenate synthetase (PanC) inhibitors, coupled enzyme, confirmatory (AID 375;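 also: 0% = full reaction with vehicle and 100% = no enzyme background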)). Conditions: coupled enzyme assay; at 10 µM, hits give high values.
Chain of Pantothenate synthetase (Mycobacterium tuberculosis (strain ATCC 25618 / H37Rv)) (P9WIL5 whole entry, looked up): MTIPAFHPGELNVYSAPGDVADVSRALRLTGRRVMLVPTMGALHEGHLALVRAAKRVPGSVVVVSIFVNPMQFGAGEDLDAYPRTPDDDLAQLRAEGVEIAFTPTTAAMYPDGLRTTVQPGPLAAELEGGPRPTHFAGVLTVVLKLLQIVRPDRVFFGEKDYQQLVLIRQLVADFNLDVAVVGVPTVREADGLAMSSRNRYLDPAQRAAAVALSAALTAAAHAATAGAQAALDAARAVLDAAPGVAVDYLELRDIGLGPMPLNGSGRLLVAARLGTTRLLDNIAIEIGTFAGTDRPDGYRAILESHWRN

Row | SMILES | inhibition
1 | COc1cc2cc(C(c3nnnn3C3CCCC3)N3CCCCCC3)c(=O)[nH]c2cc1OC (stereo not drawn) | 5% (inactive)
2 | Cc1cccc2cc(COC(=O)C(C)(C)C)c(=O)[nH]c12 | 0% (inactive)
3 | O=C(Nc1cccc2ncccc12)c1ccc2c(c1)OCCO2 | 0% (inactive)
4 | O=S(=O)(NCC1CCCO1)c1cc(Cl)ccc1Br (stereo not drawn) | 0% (inactive)
5 | COc1ccc(-n2nnnc2-c2cccc(OC)c2)cc1 | 0% (inactive)
6 | CC(NS(=O)(=O)c1ccccc1)C(c1cccs1)N1CCN(C)CC1 (stereo not drawn) | 4% (inactive)
7 | CC(C)CCNC(=O)C(C)N(Cc1ccc(F)cc1)C(=O)c1ccc(CN2CCCCC2)o1 (stereo not drawn) | 1% (inactive)
8 | O=C(COc1ccc(S(=O)(=O)N2CCCC2)cc1Cl)NC1CC1 | 8% (inactive)
9 | Cc1ccccc1OCCN1C(=O)NC2(CCc3ccccc32)C1=O (stereo not drawn) | 8% (inactive)
10 | CC[C@H](C)C(=O)O[C@H]1C[C@@H](C)C=C2C=C[C@H](C)[C@H](CC[C@@H]3C[C@@H](O)CC(=O)O3)[C@H]21 | 5% (inactive)
11 | Cc1sc2ncnc(SCC(=O)N3CCCC3)c2c1C | 0% (inactive)
12 | COc1ccc(C2C(C(=O)c3sc(C)nc3C)=C(O)C(=O)N2CCN2CCOCC2)cc1 (stereo not drawn) | 0% (inactive)
13 | CCCn1c(N)c(C(=O)CSc2nnc(Cc3ccccc3)o2)c(=O)n(C)c1=O | 2% (inactive)
14 | Cc1nnc(C)c2c(C)n(-c3ccc(Br)cc3)c(C)c12 | 0% (inactive)
15 | CCCCNC(=O)CSc1nc2ccc(N3CCOCC3)cc2c(=O)n1CCc1ccccc1 | 15% (inactive)
16 | CCC(C)c1ccc(NC(=O)C2CC2)cc1 (stereo not drawn) | 0% (inactive)
17 | COc1ccc(OC)c(S(=O)(=O)Nc2ccc(O)c3ccccc23)c1 | 8% (inactive)
18 | Cc1nnc(NC(=O)c2ccco2)s1 | 5% (inactive)
19 | O=C(CSc1nnc(CNC(=O)c2cccs2)o1)Nc1cccc(C(F)(F)F)c1 | 0% (inactive)
20 | COc1ccc(S(=O)(=O)NC(CC(=O)NCc2ccco2)c2ccco2)cc1 (stereo not drawn) | 3% (inactive)
21 | Cn1c(=O)c2c(nc(CN3CCCCC3)n2CCc2ccccc2)n(C)c1=O | 1% (inactive)
22 | O=C(O)C1CCCN1C(=O)Nc1ccc(F)cc1 (stereo not drawn) | 2% (inactive)
23 | CCOC(=O)CNC(=O)Cn1cnc2c(nnn2-c2cccc(Cl)c2)c1=O | 0% (inactive)
